# The supplement of paper PMC6555819
# What was measured:
# Assay in all cases: PBM binding z-score (relative to random genomic background probes); higher = stronger binding; sequences stand for … in GC…GCGATTGACAGCGTAGAATGAAGG
# [1] = test system: PPARg:RXRa DBDmut IVT, anti-RXR (DBD mutation: RXRa K156A/R161A, NR concentration 270 nM, RXRa partner concentration 90 nM)
# In short: (§1)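 For binding z-scores, the reference was random background probes on custom Agilent 4×180K protein-binding microarrays. These arrays were incubated 1 h with ligand-free nuclear receptor dimers in PBS pH 7.4, 2% milk, 0.02% Triton X-100, 1 mM DTT, 0.2 mg/mL BSA and 0.4 mg/ml salmon testes DNA. Fluorescence was scanned after antibody detection of each partner (one per run) and regression-normalized.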
# [2] = test system: PPARg:RXRa IVT, anti-PPARg (NR concentration 270 nM, RXRa partner concentration 90 nM)
# In short: as §1
# [3] = test system: PPARg DBDmut:RXRa IVT, anti-PPARg (DBD mutation: PPARg1 K132A/R137A, NR concentration 270 nM, RXRa partner concentration 90 nM)
# In short: as §1
# [4] = test system: PPARg DBDmut IVT, anti-PPARg (DBD mutation: PPARg1 K132A/R137A, NR concentration 270 nM)
# In short: as §1
# [5] = test system: PPARg homodimer (NR concentration 180 nM)
# In short: as §1
# [6] = test system: PXR:RXRa (NR concentration 270 nM, RXRa partner concentration 90 nM)
# In short: as §1
# [7] = test system: PXR homodimer (NR concentration 270 nM)
# In short: as §1
# [8] = test system: RARa:RXR (NR concentration 270 nM, RXRa partner concentration 90 nM)
# In short: as §1
# [9] = test system: RARa homodimer (NR concentration 270 nM)
# In short: as §1
# [10] = test system: RARb:RXRa (NR concentration 270 nM, RXRa partner concentration 90 nM)
# In short: as §1
Sequence,PBM binding z-score [1],PBM binding z-score [2],PBM binding z-score [3],PBM binding z-score [4],PBM binding z-score [5],PBM binding z-score [6],PBM binding z-score [7],PBM binding z-score [8],PBM binding z-score [9],PBM binding z-score [10]
CCTACTTGGTCAAGGTCACACACGCTATAGGTAC,2.5,3.56,0.858,1.02,3.34,4.31,1.72,4.29,2.21,4.18
TGAATTAGGTTATAAGATCAGGGAACGTTGCAAA,5.05,4.53,1.08,1.15,1.14,-0.000172,0.301,-0.0809,1.34,0.576
ATCTCTAGGTAAGACTCAGTTCACTGAAGAACGC,1.88,1.2,0.951,1.23,0.997,1.71,1.12,1.01,0.789,0.577
TCTAGTTGGTCAAAGGTCACACAGTCGAAATGCG,3.56,5.99,1.3,1.88,4.79,6.01,1.76,7.79,3.16,5.05
TCTGCTAGGTCAACGATGGTCGGCTAATCTGCTA,4.31,4.05,0.027,-0.0502,0.168,1.22,-0.84,2.02,-1.21,3.97
CTCGAAAGGTCGTGCTCTGGTGAGTATACCAAAC,1.12,1.7,0.0542,0.48,1.41,2.92,-0.238,3.6,0.169,3.86
TCAGATAGGTAAATGCTAGGTGAAAGTCCGATCT,2.06,0.684,0.761,0.0198,0.547,0.13,-0.341,0.568,-0.137,0.156
CGTCCAAAGTCAGCAGGTCAGTGAAAGCGACGTG,0.261,0.191,-0.441,-1.08,0.985,0.594,-0.2,0.951,-0.229,2.05
TTACCAAGGTGAGCTGAGGTCATTGATCCAACTC,1.49,2.8,-0.00582,-0.0839,1.23,6.15,3.42,4.75,0.362,3.44
GCGACTGGGGCAAAGCAGGTTAGCATAAGGTTGG,4.21,3.26,-0.633,-1.6,-0.037,-0.216,-0.676,0.00756,-0.55,0.773
GGAAAGAGGGCATTCGAGTTGATAGCATGGCGAT,2.82,1.52,0.272,0.297,0.828,4.41,1.31,1.75,0.298,2.24
CCGACTGGGGCAAGGTAACCATAACGCACAGCCA,2.79,2.75,0.115,-0.601,0.0706,-0.546,-0.376,0.0797,0.0514,0.619
